# Screening data as filed in PubChem BioAssay.
# Compounds with a hit are over-represented: about 5.7% of the library has one in this group of screens.
# ClpP mod = qHTS Assay for Activators of ClpP | ATP-dependent Clp protease proteolytic subunit (Bacillus subtilis (strain 168)), P80244 | purified B. subtilis ClpP, FRET peptide cleavage, 20 min | Potency, µM (titrated, usually from 57.5 µM), without a hit: at the highest dose activity change, negative = active | actives 1.9% (n = 340,000) | AID 651965, 2013; active = well fitted falling curve with a large enough effect; inconclusive = small, poorly fitted or top-dose-only effect; inactive = no such curve, though single readings can be large or run the other way; also: potency is read from the fitted curve at half-maximal effect; the source files actives as falling curves though it sought activators and does not explain the sign; nearly all actives have a fitted effect of over 65% in size
# Target sequence (P80244 whole entry, looked up): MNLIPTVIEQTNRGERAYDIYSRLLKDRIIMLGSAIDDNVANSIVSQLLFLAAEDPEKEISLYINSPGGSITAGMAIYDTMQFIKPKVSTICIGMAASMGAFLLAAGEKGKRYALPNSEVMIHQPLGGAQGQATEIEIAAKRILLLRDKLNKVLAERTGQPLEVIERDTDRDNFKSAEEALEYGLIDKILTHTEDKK
#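 FRET quenching reversal measured ClpP activation: 10 microg/mL B. subtilis ClpP at pH 8 with the FRET-FV decapeptide, read at 430 nm after 320 nm excitation. The 20-min minus 0-min signal was scaled between DMSO/no-enzyme wells and ADEP (5.8 microM final).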
# DRD3 agonist = qHTS of D3 Dopamine Receptor Agonist: qHTS; D(3) dopamine receptor (Homo sapiens), P35462; D3R DiscoveRx beta-arrestin cells, luminescence, 90 min; max activation, %; actives 0.58% (n = 410,000); AID 652048, 2013; in the data active = max activation above about 30%; also: 0% is about no effect
# Target sequence (P35462 whole entry, looked up): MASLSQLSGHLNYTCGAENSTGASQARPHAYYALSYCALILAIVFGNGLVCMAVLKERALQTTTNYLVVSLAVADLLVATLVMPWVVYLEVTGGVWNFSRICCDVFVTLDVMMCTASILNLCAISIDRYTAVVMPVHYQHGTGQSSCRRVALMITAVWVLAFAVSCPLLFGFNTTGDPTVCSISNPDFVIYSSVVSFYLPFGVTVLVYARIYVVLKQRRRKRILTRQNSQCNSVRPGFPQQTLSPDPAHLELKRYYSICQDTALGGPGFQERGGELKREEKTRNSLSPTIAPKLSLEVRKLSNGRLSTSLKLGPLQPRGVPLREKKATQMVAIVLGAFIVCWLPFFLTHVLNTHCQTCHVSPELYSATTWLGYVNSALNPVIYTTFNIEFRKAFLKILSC
#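 Agonist-mode cell screen: cells plated at 1500/well and incubated overnight at 37 °C, then exposed to library compounds for 90 min at 37 °C. Detection reagent was added for 30–60 min at room temperature, and luminescence was read.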
# D3 antag = qHTS of D3 Dopamine Receptor Antagonist: qHTS; max response, negative = inhibition, %; D3R cells, DiscoveRx beta-arrestin luminescence, antagonist mode; hits give low values; actives 2.5% (n = 360,000); D(3) dopamine receptor (Homo sapiens), P35462; AID 652054, 2013; in the data active = max response below about -50%; inconclusive = no clear call, values can overlap the other calls; also: % is scaled to controls: 0 for no effect and ±100 for the full control effect
#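 Cells plated overnight at 1500 cells/well, then exposed to library compounds with dopamine controls for 90 minutes at 37 degrees C. DiscoveRx reagent added for 30–60 minutes at room temperature; luminescence read, quantitative HTS format.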
# GLP-1R inv ag = qHTS of GLP-1 Receptor Inverse Agonists (Inhibition Mode) | Potency, µM (top dose mostly 38.3 µM), for inactives: top-dose activity change, negative = inhibition, hits mostly inhibitors | Glucagon-like peptide 1 receptor (Homo sapiens), P43220 | HEK293 GLP-1R CRE-luciferase, luminescence, 24 h; GLP-1R form is constitutively active | actives 1.6% (n = 410,000); also: potency is read from the fitted curve at half-maximal effect; % is scaled to controls: 0 for no effect and ±100 for the full control effect; nearly all actives have a fitted effect of over 55% in size
#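 Using stably transfected HEK293 (constitutively active GLP-1R, cAMP-luciferase reporter), compounds were incubated 24 hr and luciferase measured by luminescence.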
# GLP1R cytotox = qHTS of GLP-1 Receptor Inverse Agonists: Cytotox Screen | HEK293 cAMP-luciferase reporter cells, luminescence, 24 h | Potency, µM (highest dose often 38.3 µM), inactives show at the highest dose activity change, negative = inhibition, usual class: inhibitors | actives 0.13% (n = 410,000) | AID 624418, 2012;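 also: loss of luciferase light is scored as toxicity; potency is read from the fitted curve at half-maximal effect; % is scaled to controls: 0 for no effect and ±100 for the full control effect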
#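 MLSMR compounds, 24 hr on cells at 37 deg C/5% CO2; luminescence after luciferase reagent (12 min RT). Inhibition counted as the undesired cytotoxic outcome.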
# GLP-1R agonist = qHTS of GLP-1 Receptor Agonists. Glucagon-like peptide 1 receptor (Homo sapiens), P43220. HEK293 GLP-1R CRE-luciferase, luminescence, 4-6 h; cells express a hypersensitive GLP-1R form. Potency, µM (series often up to 45.6 µM), inactives show at the top dose activation, actives largely listed as activators. actives 0.007% (n = 380,000). AID 624172, 2012; also: potency is read from the fitted curve at half-maximal effect; % of control where 0% means no effect
# An asterisk follows results filed as active; ? = inconclusive; / = no result given; [ ] = remark or other dose. Unless noted, calls follow the shape of the dose curve; as a rule, active = well fitted curve in the direction sought with a large enough effect; inconclusive = small, poorly fitted or top-dose-only effect, or another doubt; inactive = no such curve, though single readings can be large; an effect the other way counts as inactive or inconclusive.
SMILES,ClpP mod,DRD3 agonist,D3 antag,GLP-1R inv ag,GLP1R cytotox,GLP-1R agonist
Cc1nn(-c2ccc(N3CCCCC3)nn2)c(C)c1CCC(=O)Nc1ccc(F)cc1F,0%,3,/,?,-18%,/
CC(=O)c1nc(N2C(=O)CC(Cc3cc(C)cc(C)c3)C2=O)sc1C (stereo not drawn),0%,-14,?,1%,8%,-3%
Cc1cc[n+](CC(=O)c2ccc(F)cc2)c2ccccc12,-15%,/,/,/,/,/
O=C(c1cc(-c2cccs2)nc2ccccc12)N1CCN(c2ccccc2)CC1,/,22,26,?,?,11%
CC(=O)Oc1ccc(C(=O)Nc2ccc(C3(C#N)CCCC3)cc2)cc1,?,-6,-24,2.2µM*,-11%,-6%
O=C(C1CCCCN1S(=O)(=O)c1ccccc1[N+](=O)[O-])N1CCCC1 (stereo not drawn),-4%,0,-53*,1%,1%,0%
C=CCNC(=S)NNc1nc2c(c(=O)[nH]1)C1(CCCC1)Cc1ccccc1-2,-15%,-12,3,?,7%,-4%
CC1(C)CN(c2ccccc2)N(C(=O)c2ccc(F)cc2)C1=O,0%,-14,?,0%,-18%,-12%
CCOc1ccccc1N1CCN(C(=O)c2cc[n+]([O-])cc2)CC1,-1%,-27,-63*,-6%,0%,-3%
Cc1cc([N+](=O)[O-])ccc1-c1ccc(/C=N/NC(=O)c2ccc(Br)o2)o1,1%,-2,-54*,14%,34%,5%
CCCCSCCCNC(=O)CN1C(=O)c2cccnc2Oc2ccc(Cl)cc21,-1%,4,/,-15%,-1%,/
CC(C)(C)c1ccc(C(=O)OCCN2CCCCC2)cc1,2%,-6,-20,?,-4%,18%
CC(C)CN1C(=O)C(=O)N(CC(=O)c2ccc3c(c2)OCO3)C1=O,/,-3,4,45%,-4%,6%
O=C(Nc1ccccc1N1CCCC1)C1CCN(S(=O)(=O)c2cccc(C(F)(F)F)c2)CC1,/,-8,-24,?,-21%,2%
Cc1cc(-c2cc(C(=O)NCc3ccccc3)on2)nc(S(C)(=O)=O)n1,-5%,-31,-65*,43%,9%,-5%
CSc1ccc(/C=N/N2CCN(Cc3ccc(C)cc3C)CC2)cc1,-1%,0,?,-18%,-1%,18%
Cc1ccc(S(=O)(=O)/N=C2\C=C(NS(=O)(=O)c3ccccc3)C(=O)c3ccccc32)c(C)c1,/,-23,?,-2%,-14%,3%
CC(C)N(C(=O)c1cc2c(Cl)nc3ccccc3c2s1)C1CCCCC1,-2%,6,/,-10%,-9%,-1%
CC(C)N(CCC(=O)c1ccc2ccccc2c1)Cc1ccccc1,103%,-76,-132*,-11%,-15%,-1%
COc1ccc(-c2cc(-c3cccs3)c(C#N)c(SCC(=O)NCc3ccccc3OC)n2)cc1,40µM*,-2,15,-13%,-19%,-9%
COc1ccc(NC(=O)CCCc2nnc3n(CCC(C)C)c(=O)c4sccc4n23)cc1Cl,-1%,-10,/,-7%,-10%,/
CCc1nc2c(OCc3ccc(Cl)cc3Cl)cccn2c1N(C)C(C)=O,0%,-1,4,?,-4%,8%
C(=C\c1ccccc1)/CN1CCN(c2ncnc3c2oc2ccccc23)CC1,-7%,40*,8,?,8%,6%
COc1ccc(/C=C/C(=O)c2ccc([N+](=O)[O-])o2)cc1,0%,-28,-75*,4%,1%,3%
COc1ccc2c(c1)CCc1c(C(=O)Nc3ccc(OC)c(OC)c3)noc1-2,11%,34*,14,29%,3%,0%
SMILES,ClpP mod,DRD3 agonist,D3 antag,GLP-1R inv ag,GLP1R cytotox,GLP-1R agonist
CCOc1ccccc1CNC(=O)CCc1cn(C)c2ccccc12,?,-16,-15,7.1µM*,11%,9%
COc1ccc(Cl)cc1NC(=O)C1CCN(c2ncnc3c2nc2n3CCCCC2)CC1,0%,-11,/,-2%,3%,/
CC(=O)N1Cc2cc(C(=O)NCC(F)(F)F)nc(-c3cccc(-c4cc5ccccc5o4)c3)c2[C@@H]1CCO,?,55*,-1,20%,0%,8%
Cc1cccc(C(=O)Nc2ccc(C(=O)Nc3ccc(O)cc3)cc2)c1,3%,-1,-18,2.8µM*,?,-4%
CC(C)(C)OC(=O)C[C@H]1C/C=C\C[C@@H](CC(=O)NCCO)C(=O)NC[C@H](c2ccccc2)OC1=O,-1%,17,29,6%,2%,-4%
Nc1[nH]nc2nc(-c3ccccc3)[nH]c(=O)c12,-5%,0,3,20%,11%,-6%
Brc1ccc2[nH]c3c(N4CCc5ccccc5C4)ncnc3c2c1,32µM*,29,-15,4%,-29%,-4%
CN1CCCC(CN2c3ccccc3Sc3ccccc32)C1 (stereo not drawn),-4%,-43,3,10µM*,-20%,7%
OC(c1ccc(F)c(F)c1)c1nc(-c2cccc(F)c2)cs1 (stereo not drawn),-2%,8,-25,?,-8%,0%
COC(=O)/C(=C\C(=O)c1ccccc1)Nc1cccc(C(F)(F)F)c1,5%,3,-76*,2%,-20%,-2%
Cc1ccc2sc(N(CCN(C)C)C(=O)c3ccc4ccccc4c3)nc2c1C,1%,0,-73*,19%,4%,-4%
Cc1c(C(=O)OC(C)C)sc(NC(=O)C2c3ccccc3Oc3ccccc32)c1C(=O)OC(C)C,?,-8,/,8.9µM*,12%,/
Cc1ccc(CN2C(=O)C(CC(C)C)Nc3ncnc(N4CCCCC4)c32)cc1 (stereo not drawn),-1%,10,17,?,-3%,19%
CCOc1ccc(NC(=O)CSc2nc(N)c(-c3ccccc3)c(=O)[nH]2)cc1,/,-2,-5,3%,-12%,8%
Cc1ccc(-c2nc3ncccc3o2)cc1NC(=O)CC(C)C,11µM*,0,11,15%,-17%,0%
C=CCN(CC=C)CCOc1ccc(C)cc1[N+](=O)[O-],1%,-9,-96*,-27%,-22%,-4%
Cc1ccc(C)c(Oc2cc(NC(=O)CCCn3nc(C)c([N+](=O)[O-])c3C)cc([N+](=O)[O-])c2)c1,-1%,5,-14,?,-5%,6%
CCN(CC)S(=O)(=O)c1ccc(Cl)c(C(=O)OC2CC(C)OC2=O)c1 (stereo not drawn),/,32*,12,0%,-8%,2%
